Results as given in PubChem BioAssay AID2535 (National Center for Advancing Translational Sciences (NCATS), 2010).
Activity calls are given as the source filed them. Calls come from the whole dose curve; as a rule, active = well fitted curve in the direction sought with a large enough effect; inconclusive = small, poorly fitted or top-dose-only effect, or effect the other way, or another doubt; inactive = no such curve, though single readings can be large or run the other way.

These molecules were tested against Pyruvate kinase PKLR (Homo sapiens) (UniProt P30613) (assay: Secondary Concentration-Response Assay for Activators of Human Liver Pyruvate Kinase: for Probe SAR). Settings: purified hPK-L, ATP production, Kinase-Glo luminescence; series mostly up to 58.3 µM.
Description: NIH Chemical Genomics Center [NCGC]
Matthew G. Vander Heiden, M.D., Ph.D. [Harvard Medical School, 77 Avenue Louis Pasteur, Boston, MA 02115]
Human pyruvate kinase liver (hPK-L) enzyme was supplied as a highly purified (>95% pure) preparation from Harvard Medical School and assayed for its ability to generate ATP from ADP using phosphoenolpyruvate (PEP) as a substrate. ATP generation was detected in a coupled reaction by luciferase-mediated luminescence, an ATP-dependent process. Pyruvate kinase substrates, PEP and ADP, were present in the assay at Km and approximately 10-fold below Km respectively. The enzyme was assayed at an intermediate level of activity to screen for both inhibitors and activators.
NCGC Assay Protocol Summary for L-isoform:
Three uL of substrate mix (at r.t.) in assay buffer (50 mM Imidazole pH7.2, 50 mM KCl, 7 mM MgCl2, 0.01% Tween 20, 0.05% BSA) was dispensed into white solid bottom 1,536 well microtiter plates so that the final concentrations of substrates in the assay were 0.1 mM ADP and 0.5 mM PEP. 23 nL of compound were delivered by a pin tool and 1 uL of enzyme mix (final concentration of 0.1 nM) in assay buffer (4 degree Celsius) was added. Plates were incubated at room temperature for 1 hour. Two uL of detection mix (Kinase-Glo, Promega; at 4 degree Celsius protected from light) was added and luminescence read by a ViewLux (Perkin Elmer) at 1 second exposure/plate. Data were normalized to the uninhibited (row 31). Additionally, a no enzyme and 5-fold enzyme control was dispensed in row 32, split equally between the two conditions.

Sequence of Pyruvate kinase PKLR (Homo sapiens) (P30613 whole entry, looked up): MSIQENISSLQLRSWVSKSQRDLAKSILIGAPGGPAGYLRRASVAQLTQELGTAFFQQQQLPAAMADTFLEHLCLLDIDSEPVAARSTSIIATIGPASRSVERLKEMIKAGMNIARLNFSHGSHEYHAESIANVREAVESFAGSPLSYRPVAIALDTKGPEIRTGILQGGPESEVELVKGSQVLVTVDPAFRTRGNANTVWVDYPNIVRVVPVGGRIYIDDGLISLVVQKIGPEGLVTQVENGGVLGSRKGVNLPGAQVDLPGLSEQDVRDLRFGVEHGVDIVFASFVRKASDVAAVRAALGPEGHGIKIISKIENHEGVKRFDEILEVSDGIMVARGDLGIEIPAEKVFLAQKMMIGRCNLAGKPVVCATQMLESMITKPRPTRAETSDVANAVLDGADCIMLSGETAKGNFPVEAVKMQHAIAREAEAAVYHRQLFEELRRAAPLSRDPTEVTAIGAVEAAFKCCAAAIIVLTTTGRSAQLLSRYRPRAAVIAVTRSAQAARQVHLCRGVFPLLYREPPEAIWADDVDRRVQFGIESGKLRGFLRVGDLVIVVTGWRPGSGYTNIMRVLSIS

outcome, inactive:
Cc1ccc(NS(=O)(=O)c2cc3c(cc2N(C)C)CCC(=O)N3)cc1C
Cc1ccn2c(NCc3ccco3)c(-c3ccccc3)nc2c1
Cc1ccc(NS(=O)(=O)c2ccc(Cl)cc2)cc1C
COc1cccc(OC2=NS(=O)(=O)c3ccccc32)c1
Cn1c2cc(S(C)=O)sc2c2cnn(Cc3cccc(O)c3)c(=O)c21 (stereo not given)
O=C1CCc2cc(S(=O)(=O)Nc3ccc(-c4ccccc4)cc3)ccc2N1
O=C1c2ccccc2C(=O)N1c1cccc(=O)[nH]1
Cc1ccc(N2C(=O)c3ccccc3C2=O)c(C)c1
O=C1CCc2cc(S(=O)(=O)Nc3ccccc3Cl)ccc2N1
COc1cccc(N2C(=O)c3ccccc3C2=O)c1
O=C1c2ccccc2C(=O)N1c1ccncc1
CC(=O)N1CCCc2cc(S(=O)(=O)Nc3ccc(C)c(C)c3)ccc21
CC(C)Nc1cccc(S(=O)(=O)N2CCCN(S(=O)(=O)c3ccc4c(c3)OCCO4)CC2)c1
O=C1c2ccccc2C(=O)N1c1cccc2ncccc12
N#Cc1cccc(NS(=O)(=O)c2ccc3c(c2)CCC(=O)N3)c1
COc1cccc(Cn2ncc3c4sc(SC)cc4n(C)c3c2=O)c1
Cc1cc(N2C(=O)c3ccccc3C2=O)n[nH]1
O=C1c2ccccc2C(=O)N1Cc1ccncc1
Cc1cc(NS(=O)(=O)c2ccc3c(c2)CCC(=O)N3)ccc1Cl
Cc1cc(NS(=O)(=O)c2ccc3c(c2)CCC(=O)N3)ccc1F
O=C1c2ccccc2C(=O)N1c1cccc(Cl)c1
Cc1ccc(NS(=O)(=O)c2cc3c(cc2Cl)NC(=O)C3)cc1C
Cc1ccc(-c2nc3ccc(Cl)cn3c2Nc2ccccc2)o1
O=C1c2ccccc2C(=O)N1c1ccc2ccccc2n1
CC(=O)N1CCc2cc(S(=O)(=O)Nc3ccc(C)c(C)c3)ccc21
COc1ccc(-c2nc3ccccn3c2Nc2ccccc2C)cc1
O=C1c2ccccc2C(=O)N1c1ccccc1O
O=C1CCc2cc(S(=O)(=O)Nc3cccc(F)c3)ccc2N1
Cc1cc2c(s1)c1cnn(Cc3ccccc3F)c(=O)c1n2C
O=C1CCc2cc(S(=O)(=O)Nc3cccc(Br)c3)ccc2N1
Cc1ccccc1Nc1c(-c2ccccc2)nc2cccc(C)n12
Cc1ccc(C)c(OC2=NS(=O)(=O)c3ccccc32)c1
O=S1(=O)N=C(Oc2ccccc2)c2ccccc21
Cc1cc(C)n2c(Nc3ccccc3)c(-c3ccc(C)o3)nc2n1
O=C1c2ccccc2C(=O)N1c1cnc2ccccc2c1
O=C1c2ccccc2C(=O)N1c1ccc2ncccc2c1
O=C1NS(=O)(=O)c2ccccc21
Cc1ccc(NS(=O)(=O)c2ccc3c(c2)CCC(=O)N3)cc1C
O=C1CCc2cc(S(=O)(=O)Nc3ccccn3)ccc2N1
Cc1ccc(NS(=O)(=O)c2cc3c(cc2Cl)NC(=O)CO3)cc1C
